From PubChem BioAssay (NCI)
Values joined by “and” are separate entries in the source; they are usually repeats but may differ in a detail not shown here. Identical values can stand only once. About 83,000 compounds went through this panel and 20% of them were active in at least one assay; those are over-represented in the sample as a whole.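 Note: values are percent growth. 100 is the growth of untreated cells, values between 100 and 0 indicate rising inhibition; between -100 and 0 indicates cell death.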 Values without a mark were called inactive. Active and inactive are the calls of the source.

test system: M14 melanoma; assay: NCI-60 one-dose screen, 48 h (100 = growth as untreated, 0 = no growth, -100 = all killed); conditions: 10 µM
Description: Growth inhibition of the M14 human tumor cell line is measured as a screen for anti-cancer activity. Cells are grown in 96 well plates and exposed to the test compound for 48 hours. Compounds are tested at a single concentration, which is 10^-5 M for most compounds. The reported endpoint is percent growth (GI% or GIPRCNT), where numbers from 0 - 100% represent growth inhibition, and numbers from -100% - 0 represent cell death. For example, a value of 40 represents 60% growth inhibition. A value of 0 means no net growth occurred over the course of the experiment. A value of -40 indicates 40% of cells at the beginning of the experiment died by the end of the experiment. A value of -100 means all cells are dead at the end of the experiment.
NCI-60 Human Tumor Cell Lines Screen was performed using the standard one-dose NCI protocol, which is described in more detail at https://dtp.cancer.gov/discovery_development/nci-60/default.htm.
Compounds with GIPRCNT values below 10 were considered active. Activity score was based on GIPRCNT using the following formula: […]
Score is 0 for GIPRCNT values of 100 or above, 50 for GIPRCNT values of 0, and 100 for GIPRCNT values of -100.

SMILES | growth [%]
S=c1nc[nH]c2nc[nH]c12 | 14.1
O=c1ccn2c(n1)OC1CC2OC1COC(c1ccccc1)(c1ccccc1)c1ccccc1 (stereo not given) | 112
CS/C(=C\c1ccc(C(=O)c2ccc(C)cc2)n1C)S(C)=O (stereo not given) | 103

same assay, conditions: 10 µM unless noted

SMILES | growth
CC1(CO)CCCC1NCCNC1CCCC1(C)CO (stereo not given) | 96.7% and 103%
CCN(CC)Cc1cc2[nH]c3c4ccc(Cl)cc4ncc3c2cc1OC | -49.3% (active) and -42.6% (active)
NCCSSC/C=C\CSSCCN | 96.9%
O=C(OCc1ccccc1)c1ccccc1 | 104% and 91%
CCC(C)NC(=O)c1ccccc1C (stereo not given) | 95.3%
c1ccc2c[n+](Cc3ccc4ccccc4n3)ccc2c1 | 72.3%
C(=N\OCCc1ccccc1)/c1ccccn1 | 115% and 117%
O=C(c1ccccc1)C1(Br)CCCCC1 | 98.6%
Cc1onc(-c2c(F)cccc2Cl)c1-c1ncc(-c2ccc(Cl)cc2)o1 | 54.8% and 46.6%
COc1ccc2oc3c(ccc[n+]3C)c(=O)c2c1 | 102%
O=C(O)C(Cc1ccc(OS(=O)(=O)Cc2ccccc2)cc1)NS(=O)(=O)Cc1ccccc1 (stereo not given) | 113% and 100%
CCC(=O)Oc1ccc(OCc2ccccc2)cc1 | 101% and 77.3%
O=c1[nH]nnc2cc(Cl)ccc12 | 105%
O=C(O)Cc1cc(=O)[nH]n(-c2ccccc2)c1=O | 106%
Cc1ccc(C(=O)c2ccc(C)cc2)cc1 | 101%
CC(C)(C)OC(=O)CC1(O)CCCCC1 | 108%
CC(=O)/C(N=Nc1ccc(S(=O)(=O)c2ccc(N=N/C(C(C)=O)=C(/C)O)cc2)cc1)=C(\C)O | 105%

SMILES | growth
O=C(O)c1c2c(nc3ccccc13)Cc1ccccc1-2 | 91.5% and 96%
CCOC(=O)C1=C(C)NC(C)=C(C(=O)OCC)C1 | 162% and 98%
Oc1ccc(O)c(-c2ccccc2)c1 | 65.9%
CC(=O)C[n+]1ccccc1Sc1ccc(Cl)cc1 | 99.3%
Cn1c(N)c(N=O)c(=O)n(C)c1=O | 100% and 96.7%
COc1cc(C2c3cc4c(cc3C(OC(=O)C[n+]3ccccc3)C3COC(=O)C23)OCO4)cc(OC)c1OC (stereo not given) | 7.72% (active)
NCCCCCC(=O)O | 106% [middle of 4 runs]
CCOC(=O)c1ccc(C(=N)N)cc1 | 108%
CN(C)CC(CN(C)C)C(O)c1ccccc1 (stereo not given) | 96.4%
ON=C(C1CCCCC1)C1CCCCC1 | 109%
N=C(N)N1CCc2ccccc2C1 | 93.2% and 108%
Cc1nc2c(=O)[nH]c(=S)[nH]c2[nH]c1=O | 113% and 110%
CN(C)C(=N)N=C(N)N | 99.2% and 101%
CC(C)=NOC(C)C(=O)O (stereo not given) | 94.4%
COc1ccc(CCNC(=S)NN)cc1OC | 104%
COc1ccc(CCN=Cc2ccc(Cl)cc2)cc1OC | 111%
CCC/C(=N/NC(N)=O)c1ccco1 | 97.6%

same assay, conditions: 50 µM

SMILES | growth [%]
S=c1nc[nH]c2nc[nH]c12 | 15.6

same assay, conditions: 100 µM

SMILES | growth [%]
O=c1ccn2c(n1)OC1CC2OC1COC(c1ccccc1)(c1ccccc1)c1ccccc1 (stereo not given) | 46.1
CS/C(=C\c1ccc(C(=O)c2ccc(C)cc2)n1C)S(C)=O (stereo not given) | 69
